# Assay results from ChEMBL document CHEMBL1201862, “PubChem BioAssay data set” (2004).
# Potency and affinity values are given separately.
# Assay: M. tuberculosis growth inhibition, dose response, 7H9 media, purified and synthesized compounds, set 4 (AID 504857); call rule not given here
# Assay type: functional
smiles,measurement,value
Nc1c(C(=O)NC2CCCCC2)nsc1C(=O)OCC(=O)NC1CCCCC1,IC90,> 71.1 µM (active)
